Tested on: PRMT1 (protein arginine N-methyltransferase 1)
Assay: small molecules binding arginine methyltransferase PRMT1 – biochemical, small-molecule microarray, 635 nm fluorescence, primary screen (AID 1088)
Details: higher = more signal

**Q.** Which composite z-score does the source give for `[N-]=[N+]=Nc1ccccc1[C@H]1OC(c2ccc(OCCCO)cc2)=N[C@@]1(Cc1ccccc1)C(=O)N1CCCCC1` here?
**A.** 1.54

**Q.** `CCCNC(=O)[C@@]1(c2ccc([N+](=O)[O-])cc2)CC(=O)N(C2CCCCC2)[C@@H]1c1ccc(CO)cc1` was tested. Which composite z-score did it give?
**A.** 1.57

**Q.** Which composite z-score does the source give for `CN1C(=O)C2C=CC(C(O)c3ccccn3)N(N(c3ccccc3)c3ccccc3)C2C1=O` (stereo not given) here?
**A.** 0.412

**Q.** How did the composite z-score turn out when `COCCOC(=O)N1C(=O)[C@@]2(c3cc(C#CC4=CCCCC4)ccc31)[C@H](c1ccc(O)cc1)N1[C@H](c3ccccc3)[C@H](c3ccccc3)OC(=O)[C@H]1[C@@H]2C(=O)N1CCN(c2ncccn2)CC1` was run?
**A.** 0.234

**Q.** With `C[N+](C)(C)CCCCCCNC(=O)[C@H]1C[C@H]2C(=O)N[C@@H](Cc3ccccc3)C(=O)N2[C@H]1c1ccc(O)cc1` as the compound, how does the composite z-score read?
**A.** 1.53

**Q.** How did the composite z-score turn out when `O=C1NC(=O)C2C1C=CC(C(O)c1cccc3ccccc13)N2Nc1ccc(Cl)cc1Cl` (stereo not given) was run?
**A.** 0.811

**Q.** How did the composite z-score turn out when `COC(=O)[C@@]1(Cc2ccc(F)cc2)[C@H]2c3cc(C(=O)N4CCCC4)n(CCc4ccc(O)c(O)c4)c3C[C@H]2CN1C(=O)c1ccccc1` was run?
**A.** -0.522

**Q.** `O=C(CS)NCCCCCCNC(=O)[C@H]1C[C@H]2C(=O)N[C@@H](Cc3ccccc3)C(=O)N2[C@H]1c1ccc(O)cc1` was tested. Which composite z-score did it give?
**A.** 1.53

**Q.** `C#CCN([C@@H](Cc1ccc(O)cc1)C(=O)OC)[C@@H](/C=C/C1CC1)[C@H](O)Cc1ccccc1` was tested. Which composite z-score did it give?
**A.** 0.0371

**Q.** With `CCOC(=O)c1ccc(NC(=O)O[C@H]2[C@H](OC(=O)Nc3ccc4c(c3)OCO4)[C@@H](OC(=O)Nc3ccc4c(c3)OCO4)[C@@H](OC)O[C@@H]2CO)cc1` as the compound, how does the composite z-score read?
**A.** 1.53

Source: PubChem BioAssay
